For 91 molecules, inhibition results are on record in PubChem BioAssay AID588727 (Southern Research Specialized Biocontainment Screening …, 2011).

Structures are written as SMILES. The campaign covered roughly 350,000 compounds. About 450 (0.13%) were called active. How the calls were made is not given here. A selection follows. Measured potencies and affinities stand elsewhere.

A short description of this assay: inhibitors of VEEV TC-83 cytopathic effect, confirmation, Vero cells (AID 588727). The following applies: VEEV TC-83 cytopathic effect inhibition, at 20 µM. Background: Protection from cytopathic effect is a common read-out in antiviral testing.
The mark [1] stands for this setting: stronger effect = higher value unless noted.
[2] abbreviates: measured here: 10K pilot screen inhibition, stronger effect = higher value.

The term inhibition denotes the percentage by which the read-out fell short of the control. On to `Clc1ccc(-c2cc(C3CCNCC3)[nH]n2)cc1`, for which the inhibition under setting [1] is 0.74% (inactive).

With `c1ccc2c(-c3cc(C4CCNCC4)[nH]n3)cccc2c1`, the inhibition under setting [1] is 6.53% (inactive).

With `CC(OC(=O)c1cc(S(=O)(=O)N2CCOCC2)ccc1F)C(=O)NCC1CCCCC1` (centres undefined), the inhibition under setting [1] was 0.1% (inactive).

As for `O=C(N/N=C/c1cccnc1)c1ccc(NC(=O)c2ccccc2Cl)cc1`, the inhibition under setting [1] was 1.2% (inactive).

For `O=C(NCCN1CCN(C(=O)c2cccc(OC(F)F)c2)CC1)c1cccc(OC(F)F)c1`, under setting [1], the inhibition is 0.88% (inactive).

`O=C(N[C@@H]1CCC(=O)N(CC[C@H](Sc2ccc(Br)cc2)c2ccccc2)CC1)OCc1ccccc1`: the inhibition under setting [1] is 1.21% (inactive).

With `Cc1ccc(-c2csc(NC(=O)/C=C/c3cccs3)n2)cc1C`, under setting [1], the inhibition is 7.86% (inactive).

For the molecule `O=C(/C=C/c1cccs1)Nc1nc(-c2ccccc2)cs1`, under setting [1], the inhibition was 10.2% (inactive).

For the molecule `COc1ccc(OC)c(/C=N/n2c(COc3ccccc3)n[nH]c2=S)c1`, the inhibition under setting [1] was 1.2% (inactive).

For the molecule `Cc1sc(NC(=S)NC(=O)c2ccco2)c(C#N)c1C`, the inhibition under setting [1] was 0.86% (inactive).

Turning to `Cc1sc(NC(=S)NC(=O)c2ccccc2)c(C#N)c1C`, the inhibition under setting [1] was 1.72% (inactive).

In the case of `Cc1cccc(S(=O)(=O)N(C)C[C@H]2OCc3cn(nn3)CCCC(=O)N([C@@H](C)CO)C[C@@H]2C)c1`, the inhibition under setting [1] was 0.62% (inactive).

Take `O=S(=O)(c1ccc(F)cc1)N1CCC2(CC1)OCCO2`: the inhibition under setting [1] is 0.49% (inactive).

In the case of `COC(C[C@H](O)C[C@H](O)[C@@H](C)OCc1ccccc1)OC`, the inhibition under setting [1] was 0.19% (inactive).

As to `CCn1c(C)nc2cc(C(=O)OC)ccc21`, the inhibition under setting [1] is 0.32% (inactive).

As to `CCn1c(C)nc2cc(C(=O)OCCC(F)(F)F)ccc21`, the inhibition under setting [1] is 8.24% (inactive).

With `Cc1cc(C)nc(NS(=O)(=O)c2ccc(NC(=O)c3ccc(N4C(=O)CCC4=O)cc3)cc2)n1`, the inhibition result under setting [1] was “inactive”.

As to `Nc1ccn([C@@H]2O[C@H](CO)[C@@H](O)[C@@H]2O)c(=O)n1`, the inhibition result under setting [1] is “inactive”.

Regarding `Nc1ccn([C@@H]2O[C@H](CO)[C@@H](O)[C@H]2O)c(=O)n1`, under setting [1], the inhibition is 0.98% (inactive).

`CNC(=S)N(Cc1ccccc1)Cc1cccnc1`: under setting [1], the inhibition was 3.13% (inactive).

As to `CCOC(=O)c1c(NC(=O)CSc2nnc(-c3ccccc3)o2)sc(C(C)=O)c1C`, the inhibition under setting [1] is 2.08% (inactive).

With `CC(OC(=O)/C=C/c1cccc(C(F)(F)F)c1)C(=O)NC1CCCCC1C` (centres undefined), under setting [1], the inhibition was 3.48% (inactive).

As to `Cc1ccc(NC(=O)/C(C#N)=N/Nc2ccc(C(=O)O)cc2)c(C)c1`, the inhibition under setting [1] is 1.78% (inactive).

As for `CNC(=O)C(=O)Nc1ccc(C)cc1C`, the inhibition under setting [1] was 0.04% (inactive).

`C/C(=N\N=C1\NC(=O)C(Cc2ccccc2)S1)c1ccccc1` (centres undefined): the inhibition under setting [1] is 1.26% (inactive).

As for `CC(C)=N/N=C1/NC(=O)C(Cc2ccccc2)S1` (centres undefined), under setting [1], the inhibition was 2.54% (inactive).

As for `CCOC(=O)c1ccc(CC2S/C(=C(\C#N)C(C)=O)NC2=O)cc1` (centres undefined), the inhibition under setting [1] is 1.08% (inactive).

Turning to `CC(=O)/C(C#N)=C1\NC(=O)C(Cc2ccc(F)cc2)S1` (centres undefined), the inhibition under setting [1] was 9.23% (inactive).

For the molecule `CN1CCN(c2nc3cc(N4CCOCC4)ccc3s2)CC1`, the inhibition entry under setting [1] was “inactive”.

As to `CN1CCN(c2ccc3nccnc3c2)CC1`, the inhibition under setting [1] was 0.19% (inactive).

With `O=C1CNC(=O)/C(=C\c2ccc(F)cc2)N1`, the inhibition entry under setting [1] is “inactive”.

For `CCOC(=O)COc1cc2c3c(c(=O)oc2cc1C)CCCC3`, the inhibition under setting [1] was 1.83% (inactive).

As to `CCOC(=O)CSc1nnc(NC(=O)CN2CCCCC2)s1`, the inhibition result under setting [1] is “inactive”.

On to `CC(=O)Nc1ccc(S(=O)(=O)N(C)CC(=O)OC(C)C(=O)NC2(C#N)CCCCC2)cc1` (centres undefined), for which the inhibition under setting [1] is 0.4% (inactive).

`CCOc1cc(CNCCCN2CCOCC2)ccc1OCC(=O)NC(C)(C)C`: the inhibition under setting [1] is 0.44% (inactive).

As for `COc1ccc(NC(=O)COc2ccc(CNCCCN3CCOCC3)cc2OC)cc1`, the inhibition entry under setting [1] is “inactive”.

With `COc1ccc(N2CCN(CCCn3c(=S)[nH]c4ncccc4c3=O)CC2)cc1`, the inhibition under setting [1] is 26.7% (inactive).

Take `CCCCn1c(=S)[nH]c2ncccc2c1=O`: the inhibition under setting [1] is 1.76% (inactive).

For `Cc1ccc2oc(=O)cc(/C=C/c3ccccc3)c2c1`, the inhibition under setting [1] was 0.72% (inactive).

For `Cc1ccccc1C(=O)NN1C(=O)CSC1=S`, the inhibition under setting [1] was 0.35% (inactive).

`CCc1ccc(C2CC(=O)N(c3cccc(F)c3)C3=C2C(=O)OC3)cc1` (centres undefined): the inhibition entry under setting [1] was “inactive”.

As for `Cc1ccc(NC(=O)[C@H](Cc2ccccc2)NC(=O)[C@@H]2Cc3ccccc3CN2)c(C)c1`, under setting [1], the inhibition was 1.94% (inactive).

`COc1ccc(CNC(=O)[C@H](Cc2c[nH]c3ccccc23)NC(=O)[C@@H]2Cc3ccccc3CN2)cc1`: the inhibition entry under setting [1] was “inactive”.

Take `CC(NC(=O)[C@H](Cc1c[nH]c2ccccc12)NC(=O)[C@@H]1Cc2ccccc2CN1)c1ccccc1` (some centres undefined): the inhibition result under setting [1] was “inactive”.

With `CC(C)C[C@H](NC(=O)[C@@H]1Cc2ccccc2CN1)C(=O)Nc1ccc(C(C)C)cc1`, the inhibition under setting [1] is 0.75% (inactive).

For the molecule `Cc1cccc(NC(=O)[C@@H](CC(C)C)NC(=O)[C@@H]2Cc3ccccc3CN2)c1`, the inhibition result under setting [1] is “inactive”.

Turning to `Cc1ccc(NC(=O)[C@H](NC(=O)[C@@H]2Cc3ccccc3CN2)c2ccccc2)c(C)c1`, the inhibition under setting [1] was 1.71% (inactive).

`COc1ccccc1CNC(=O)[C@H](Cc1c[nH]c2ccccc12)NC(=O)[C@@H]1Cc2ccccc2CN1`: the inhibition under setting [1] was 0.04% (inactive).

With `Cc1cc(C)cc(NC(=O)[C@H](Cc2c[nH]c3ccccc23)NC(=O)[C@@H]2Cc3ccccc3CN2)c1`, the inhibition under setting [1] is 0.29% (inactive).

With `O=C(O)c1cc(S(=O)(=O)Nc2cccc(S(=O)(=O)N3CCCC3)c2)ccc1Cl`, the inhibition under setting [1] is 0.74% (inactive).

Regarding `Cc1ccc(C(=O)Nc2cccnc2Oc2ccc(Cl)cc2)cc1`, under setting [1], the inhibition is 7.89% (inactive).

Regarding `O=C(O)c1ccc(Cl)c(S(=O)(=O)N(Cc2ccccc2)c2ccccc2Cl)c1`, the inhibition result under setting [1] is “inactive”.

As to `CCC(O)CC(C(=O)NNc1ccccc1)C(=O)NNc1ccccc1` (centres undefined), the inhibition (stronger effect = higher value) was 1.75% (inactive) and the inhibition under setting [2] stood at 1.77%.

Consider `COc1ccc(OCc2cc(/C=N\NC(=O)c3ccccc3)ccc2OC)cc1`, for which the inhibition under setting [1] is 7.93% (inactive).

Regarding `COc1cccc(NC(=O)[C@H](Cc2ccccc2)NC(=O)[C@@H]2Cc3ccccc3CN2)c1`, under setting [1], the inhibition was 2.9% (inactive).

On to `COc1cccc(NC(=O)[C@H](CC(C)C)NC(=O)[C@@H]2Cc3ccccc3CN2)c1`, for which, under setting [1], the inhibition was 0.34% (inactive).

Turning to `c1ccc(CSc2ncnc3c2ncn3C2CCCCO2)cc1` (centres undefined), under setting [1], the inhibition is 4.13% (inactive).

In the case of `Fc1ccccc1CSc1ncnc2c1ncn2C1CCCCO1` (centres undefined), the inhibition under setting [1] is 4.89% (inactive).

In the case of `CCOC(=O)C1CCC(=O)C1` (centres undefined), under setting [1], the inhibition is 0.89% (inactive).

With `Cn1c(CN2CCCCC2)nc2cc(NS(=O)(=O)c3ccc(F)cc3)ccc21`, the inhibition under setting [1] was 0.17% (inactive).

As to `C#CCN(C[C@@H]1[C@@H](OC(=O)NC2CC2)[C@@H](OC(=O)NC2CC2)Cn2c(=O)ccc(=O)n21)S(=O)(=O)c1ccc(C)cc1`, under setting [1], the inhibition is 0.49% (inactive).

On to `C#CCN(C[C@@H]1[C@@H](OC(=O)Nc2cccs2)[C@@H](OC(=O)Nc2cccs2)Cn2c(=O)n(CCCCCC)c(=O)n21)S(=O)(=O)c1ccc(C)cc1`, for which, under setting [1], the inhibition result is “inactive”.

`COc1ccc(-c2c3c(=O)n(C)c(=O)n(C)c3cn2Cc2cccnc2)cc1`: the inhibition reads like this: (stronger effect = higher value) 1.95% (inactive); under setting [2], 1.55%.

Consider `CC(C)=CCN1CCN(Cc2coc3ccc(C)cc3c2=O)CC1CCO` (centres undefined), for which the inhibition under setting [1] is 0.54% (inactive).

For the molecule `Cc1ccc2nc(NC(=O)Cn3nc(C)c([N+](=O)[O-])c3C)sc2c1`, the inhibition under setting [1] was 5.1% (inactive).

`CN1CCN(C(=O)N2c3ccccc3C=Cc3ccccc32)CC1`: under setting [1], the inhibition is 0.28% (inactive).

Consider `CN(C)CCCNC(=O)c1cc2sc3ccccc3c2s1`, for which the inhibition under setting [1] is 0.94% (inactive).

Turning to `COCCNC(=O)c1cc2sc3ccccc3c2s1`, the inhibition under setting [1] was 3.33% (inactive).

Regarding `O=C1/C(=C/c2cccs2)SC(=S)N1CC(=O)N1CCCCC1CCO` (centres undefined), the inhibition under setting [1] is 2.22% (inactive).

With `COC(=O)C/C=C/N(Cc1ccccc1OC)S(=O)(=O)CCl`, the inhibition result under setting [1] was “inactive”.

Take `COc1ccc(NC2=C(NC(C)=O)C(=O)c3ccccc3C2=O)cc1`: the inhibition result under setting [1] was “inactive”.

Take `CN(C)c1ccc(NC2=C(Cl)C(=O)c3ccccc3C2=O)cc1`: the inhibition under setting [1] is 2.81% (inactive).

With `O=C(Nc1ccc2ccccc2c1)c1ccccc1[N+](=O)[O-]`, the inhibition under setting [1] is 0.3% (inactive).

On to `O=C(NC(=S)NCCN1CCOCC1)c1cccc(Cl)c1`, for which the inhibition under setting [1] is 2.05% (inactive).

As for `O=S(=O)(NCC1CN(S(=O)(=O)c2c(F)cccc2F)C1)c1ccc2c(c1)OCCO2`, the inhibition under setting [1] was 0.08% (inactive).

Turning to `COc1ccc(OC)c(Nc2nc(=O)c3cccnc3s2)c1`, under setting [1], the inhibition is 4.47% (inactive).

As for `Cc1ccc(Nc2nc(=O)c3cccnc3s2)cc1`, the inhibition result under setting [1] is “inactive”.

As for `CC(=O)c1cccc(Nc2nc(=O)c3cccnc3s2)c1`, under setting [1], the inhibition was 3.68% (inactive).

Consider `CC(=O)c1ccc(Nc2nc(=O)c3cccnc3s2)cc1`, for which the inhibition under setting [1] was 2.57% (inactive).

Regarding `COCOCCn1cc(CN2CCS(=O)(=O)N(Cc3ccc(-c4cccc(CO)c4)cc3)C(CC(C)C)C2=O)nn1` (centres undefined), the inhibition under setting [1] is 6.1% (inactive).

Consider `CCOC(=O)[C@@H]1[C@H]2COc3ccc(Br)cc3[C@@H]2N2C(=O)N(c3cccc(Cl)c3)C(=O)[C@]12C`, for which the inhibition result under setting [1] was “inactive”.

Turning to `CCOC(=O)C1=C(N)c2ccccc2CC1C(C)C` (centres undefined), under setting [1], the inhibition entry is “inactive”.

As for `CCOC(=O)C1=C(NC(=S)NC(=O)c2ccccc2)c2ccccc2CC1(C)CC` (centres undefined), the inhibition reads like this: (stronger effect = higher value) 11.4% (inactive); under setting [2], 20.8%.

`CN1CCN(C(=O)c2ccc3c(c2)N(Cc2cccc(Cl)c2)C(=O)c2ccccc2S3(=O)=O)CC1`: under setting [1], the inhibition result is “inactive”.

With `Cc1ccc(C(=O)N2CCN(c3ccccn3)CC2)cc1C`, the inhibition under setting [1] is 1.05% (inactive).

As for `O=C(c1ccc2c(c1)N(Cc1ccc(F)cc1)C(=O)c1ccccc1S2(=O)=O)N1CCN(c2ccccn2)CC1`, under setting [1], the inhibition was 8.23% (inactive).

For `Cc1ccc(C)c(CN2C(=O)c3ccccc3S(=O)(=O)c3ccc(C(=O)N4CCN(C)CC4)cc32)c1`, under setting [1], the inhibition is 0.5% (inactive).

As for `CC(=O)C(=Nc1cccc(Cl)c1)NNc1ccccc1C`, the inhibition entry under setting [1] was “inactive”.

Take `O=C(C[n+]1cccc(NC(=O)c2ccccc2)c1)c1cccc([N+](=O)[O-])c1`: the inhibition result under setting [1] was “inactive”.

Consider `CC(=O)Nc1ccc(C(=O)OCC(=O)c2cccc([N+](=O)[O-])c2)cc1`, for which, under setting [1], the inhibition was 0.91% (inactive).

As to `CCOC(=O)C1=C(COC(=O)c2cccc(NC(C)=O)c2)NC(=O)NC1C` (centres undefined), the inhibition under setting [1] was 1.96% (inactive).
